# Molecular target: Nonstructural protein 3 (Zika virus) (UniProt A0A024AXB9)
# Conditions: PRVABC59, Concentration 10.0 uM
# Nonstructural protein 3 (Zika virus), sequence (A0A024AXB9 as listed by the source): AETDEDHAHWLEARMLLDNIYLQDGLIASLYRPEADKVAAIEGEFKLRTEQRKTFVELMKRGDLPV
smiles,measurement,setting,value
Cc1cccc(CNc2ccc(Cl)cc2C(=O)Nc2ccc3c(c2)CNC3)n1,pKD,"Immobilization level 10000.0 pg/mm2, Rmax 24.0 pg/mm2, ka 19887.988 M-1s-1, kd 1.214 1/s",4.21
same,pKD,"Immobilization level 12000.0 pg/mm2, Rmax 8.0 pg/mm2, ka 63837.388 M-1s-1, kd 0.552 1/s",5.06
same,pKD,"Immobilization level 13000.0 pg/mm2, Rmax 43.0 pg/mm2, ka 14963.881 M-1s-1, kd 1.059 1/s",4.15
Cn1cc(CNC(=O)[C@H](Nc2ccc3c(c2)CNC3)c2cc(Cl)cc(C3CC3)c2)cn1,pKD,"Immobilization level 10000.0 pg/mm2, Rmax 44.0 pg/mm2, ka 376767.851 M-1s-1, kd 0.158 1/s",6.38
same,pKD,"Immobilization level 12000.0 pg/mm2, Rmax 64.0 pg/mm2, ka 164221.498 M-1s-1, kd 0.09 1/s",6.26
same,pKD,"Immobilization level 13000.0 pg/mm2, Rmax 64.0 pg/mm2, ka 253337.321 M-1s-1, kd 0.133 1/s",6.28
O=C(NC1CCOCC1)[C@H](Nc1ccc2c(c1)CNC2)c1cc(Cl)cc(C2CC2)c1,pKD,"Immobilization level 10000.0 pg/mm2, Rmax 26.0 pg/mm2, ka 616891.885 M-1s-1, kd 0.14 1/s",6.64
same,pKD,"Immobilization level 12000.0 pg/mm2, Rmax 48.0 pg/mm2, ka 284907.141 M-1s-1, kd 0.112 1/s",6.4
same,pKD,"Immobilization level 13000.0 pg/mm2, Rmax 35.0 pg/mm2, ka 474880.78 M-1s-1, kd 0.123 1/s",6.59
Cn1cc(CCc2nc3c(C(=O)Nc4ccc5c(c4)CNC5)cc(Cl)cc3[nH]2)cn1,pKD,"Immobilization level 10000.0 pg/mm2, Rmax 29.0 pg/mm2, ka 162831.43 M-1s-1, kd 0.539 1/s",5.48
same,pKD,"Immobilization level 12000.0 pg/mm2, Rmax 67.0 pg/mm2, ka 60654.253 M-1s-1, kd 0.241 1/s",5.4
same,pKD,"Immobilization level 13000.0 pg/mm2, Rmax 46.0 pg/mm2, ka 118753.092 M-1s-1, kd 0.416 1/s",5.46
O=C(NCC(F)F)[C@H](Nc1ccc2c(c1)CNC2)c1cc(Cl)cc(C2CC2)c1,pKD,"Immobilization level 10000.0 pg/mm2, Rmax 47.0 pg/mm2, ka 474542.901 M-1s-1, kd 0.05 1/s",6.97
same,pKD,"Immobilization level 12000.0 pg/mm2, Rmax 82.0 pg/mm2, ka 199001.376 M-1s-1, kd 0.068 1/s",6.46
same,pKD,"Immobilization level 13000.0 pg/mm2, Rmax 74.0 pg/mm2, ka 337297.719 M-1s-1, kd 0.055 1/s",6.78
CNC(=O)[C@H](Nc1ccc2c(c1)CNC2)c1cccc2[nH]ncc12,pKD,"Immobilization level 3900.0 pg/mm2, Rmax 32.0 pg/mm2, ka 221759.296 M-1s-1, kd 2.211 1/s",5
same,pKD,"Immobilization level 4900.0 pg/mm2, Rmax 43.0 pg/mm2, ka 260065.267 M-1s-1, kd 2.378 1/s",5.04
same,pKD,"Immobilization level 5500.0 pg/mm2, Rmax 48.0 pg/mm2, ka 212060.721 M-1s-1, kd 2.045 1/s",5.02
same,pKD,"Immobilization level 10000.0 pg/mm2, Rmax 60.0 pg/mm2, ka 93401.957 M-1s-1, kd 2.887 1/s",4.51
same,pKD,"Immobilization level 12000.0 pg/mm2, Rmax 22.0 pg/mm2, ka 158759.097 M-1s-1, kd 1.348 1/s",5.07
same,pKD,"Immobilization level 13000.0 pg/mm2, Rmax 39.0 pg/mm2, ka 126882.155 M-1s-1, kd 1.56 1/s",4.91
O=C(Nc1ccc2c(c1)CNC2)c1cc(C(F)(F)F)cc2[nH]ccc12,pKD,"Immobilization level 3900.0 pg/mm2, Rmax 30.0 pg/mm2, ka 544431.648 M-1s-1, kd 0.73 1/s",5.87
same,pKD,"Immobilization level 4900.0 pg/mm2, Rmax 46.0 pg/mm2, ka 302890.351 M-1s-1, kd 0.564 1/s",5.73
same,pKD,"Immobilization level 5500.0 pg/mm2, Rmax 46.0 pg/mm2, ka 376673.864 M-1s-1, kd 0.583 1/s",5.81
same,pKD,"Immobilization level 10000.0 pg/mm2, Rmax 31.0 pg/mm2, ka 377188.867 M-1s-1, kd 0.653 1/s",5.76
same,pKD,"Immobilization level 12000.0 pg/mm2, Rmax 50.0 pg/mm2, ka 339395.125 M-1s-1, kd 0.433 1/s",5.89
same,pKD,"Immobilization level 13000.0 pg/mm2, Rmax 43.0 pg/mm2, ka 290221.417 M-1s-1, kd 0.559 1/s",5.71
C[C@@H](N)c1ccc(NC(=O)c2cc(Cl)cc3[nH]ncc23)cc1,pKD,"Immobilization level 3900.0 pg/mm2, Rmax 41.0 pg/mm2, ka 249513.67 M-1s-1, kd 1.946 1/s",5.11
same,pKD,"Immobilization level 4900.0 pg/mm2, Rmax 50.0 pg/mm2, ka 225007.554 M-1s-1, kd 1.686 1/s",5.12
same,pKD,"Immobilization level 5500.0 pg/mm2, Rmax 61.0 pg/mm2, ka 227099.936 M-1s-1, kd 1.979 1/s",5.06
same,pKD,"Immobilization level 10000.0 pg/mm2, Rmax 53.0 pg/mm2, ka 348896.97 M-1s-1, kd 2.109 1/s",5.22
same,pKD,"Immobilization level 12000.0 pg/mm2, Rmax 62.0 pg/mm2, ka 212895.642 M-1s-1, kd 1.524 1/s",5.14
same,pKD,"Immobilization level 13000.0 pg/mm2, Rmax 66.0 pg/mm2, ka 290082.005 M-1s-1, kd 1.572 1/s",5.27
O=C1NCc2c1cccc2C(=O)Nc1ccc2c(c1)CNC2,pKD,"Immobilization level 3900.0 pg/mm2, Rmax 18.0 pg/mm2, ka 393715.885 M-1s-1, kd 4.071 1/s",4.99
same,pKD,"Immobilization level 4900.0 pg/mm2, Rmax 15.0 pg/mm2, ka 235814.335 M-1s-1, kd 2.807 1/s",4.92
same,pKD,"Immobilization level 5500.0 pg/mm2, Rmax 18.0 pg/mm2, ka 357121.96 M-1s-1, kd 4.231 1/s",4.93
same,pKD,"Immobilization level 12000.0 pg/mm2, ka 172299.161 M-1s-1, kd 1.476 1/s",5.07
same,pKD,"Immobilization level 13000.0 pg/mm2, Rmax 19.0 pg/mm2, ka 18937.32 M-1s-1, kd 1.323 1/s",4.16
CCNCc1ccc(NC(=O)c2cc(Cl)cc3[nH]ncc23)cc1,pKD,"Immobilization level 3900.0 pg/mm2, Rmax 49.0 pg/mm2, ka 254831.951 M-1s-1, kd 6.984 1/s",4.56
same,pKD,"Immobilization level 4900.0 pg/mm2, Rmax 79.0 pg/mm2, ka 107155.284 M-1s-1",4.35
same,pKD,"Immobilization level 5500.0 pg/mm2, Rmax 69.0 pg/mm2, ka 175345.198 M-1s-1",4.55
same,pKD,"Immobilization level 12000.0 pg/mm2, Rmax 35.0 pg/mm2, ka 320872.936 M-1s-1, kd 4.693 1/s",4.83
CNCc1ccc(NC(=O)c2cc(Cl)cc3[nH]ncc23)cc1,pKD,"Immobilization level 3900.0 pg/mm2, Rmax 37.0 pg/mm2, ka 226628.924 M-1s-1, kd 2.375 1/s",4.98
same,pKD,"Immobilization level 4900.0 pg/mm2, Rmax 68.0 pg/mm2, ka 224620.672 M-1s-1, kd 2.867 1/s",4.89
same,pKD,"Immobilization level 5500.0 pg/mm2, Rmax 65.0 pg/mm2, ka 234270.717 M-1s-1, kd 2.589 1/s",4.96
same,pKD,"Immobilization level 10000.0 pg/mm2, Rmax 32.0 pg/mm2, ka 593939.753 M-1s-1, kd 4.324 1/s",5.14
same,pKD,"Immobilization level 12000.0 pg/mm2, Rmax 64.0 pg/mm2, ka 470578.84 M-1s-1, kd 3.187 1/s",5.17
same,pKD,"Immobilization level 13000.0 pg/mm2, Rmax 38.0 pg/mm2, ka 481481.04 M-1s-1, kd 3.216 1/s",5.17
N[C@H]1CCCc2ccc(NC(=O)c3cc(Cl)cc4[nH]ncc34)cc21,pKD,"Immobilization level 3900.0 pg/mm2, Rmax 27.0 pg/mm2, ka 296746.451 M-1s-1, kd 1.513 1/s",5.29
same,pKD,"Immobilization level 4900.0 pg/mm2, Rmax 56.0 pg/mm2, ka 115778.511 M-1s-1, kd 1.284 1/s",4.96
same,pKD,"Immobilization level 5500.0 pg/mm2, Rmax 46.0 pg/mm2, ka 170057.868 M-1s-1, kd 1.305 1/s",5.12
same,pKD,"Immobilization level 10000.0 pg/mm2, Rmax 44.0 pg/mm2, ka 295859.47 M-1s-1, kd 1.578 1/s",5.27
same,pKD,"Immobilization level 12000.0 pg/mm2, Rmax 41.0 pg/mm2, ka 173417.805 M-1s-1, kd 0.975 1/s",5.25
same,pKD,"Immobilization level 13000.0 pg/mm2, Rmax 62.0 pg/mm2, ka 213953.785 M-1s-1, kd 1.191 1/s",5.25
Cc1ccc(C(C)C)c(C(=O)Nc2ccc3c(c2)CNC3)c1,pKD,"Immobilization level 10000.0 pg/mm2, Rmax 25.0 pg/mm2, ka 195679.525 M-1s-1, kd 7.321 1/s",4.43
same,pKD,"Immobilization level 12000.0 pg/mm2, Rmax 28.0 pg/mm2, ka 382623.73 M-1s-1, kd 5.226 1/s",4.87
same,pKD,"Immobilization level 13000.0 pg/mm2, Rmax 25.0 pg/mm2, ka 300897.372 M-1s-1",4.69

# Reference: ChEMBL document CHEMBL5598561, “ASAP - In vitro binding kinetics” (2024)
